Screening results deposited in PubChem by National Center for Advancing Translational Sciences (NCATS).
FEN1 inh – human FEN1 inhibition | Potency, µM (doses to about 114 µM), usual class: inhibitors | AID 588795 | P39748 | Recombinant FEN1 flap cleavage, fluorescence, 15 min | 0.35% of 390,000 active; further: nearly all actives have a fitted effect of over 65% in size
Target sequence (P39748 whole entry, looked up): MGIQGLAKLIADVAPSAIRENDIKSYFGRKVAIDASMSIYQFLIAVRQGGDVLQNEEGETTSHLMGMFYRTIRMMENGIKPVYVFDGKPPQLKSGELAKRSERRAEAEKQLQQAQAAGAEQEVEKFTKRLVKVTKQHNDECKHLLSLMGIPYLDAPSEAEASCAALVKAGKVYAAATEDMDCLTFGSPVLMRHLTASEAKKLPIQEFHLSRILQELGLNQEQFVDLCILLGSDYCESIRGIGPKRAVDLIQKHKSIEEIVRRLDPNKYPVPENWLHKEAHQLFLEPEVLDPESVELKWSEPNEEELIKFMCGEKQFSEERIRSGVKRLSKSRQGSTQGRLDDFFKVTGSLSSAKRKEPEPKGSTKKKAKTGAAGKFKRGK
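FEN1 at 10 nM, compound pretreatment for 15 min (room temperature), 50 nM final substrate to initiate; endpoint reads at 0 and 15 min; DMSO-only plates used as vehicle background.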
PGK inhibitor – T. brucei PGK inhibition; P07378; PGK/GAPDH coupled, Kinase-Glo luminescence, 60 min; Potency, µM (top dose mostly 57.5 µM), usual class: inhibitors; 0.043% of 380,000 active; further: nearly all actives have a fitted effect of over 60% in size
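Luminescent ATP detection (Kinase-Glo Plus) follows a 60-minute room-temperature incubation, with wells lacking PGK as controls. Buffer: 100 mM TEA (pH 7.6), 5 mM MgCl2, 0.01% Tween-20. Coupling enzyme GAPDH (100 nM final) supplies unstable 1,3-BPG in-well.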
BLM inh – Bloom syndrome helicase (human) inhibition | P54132 | recombinant BLM DNA unwinding, fluorescence dequenching | Potency, µM (titrated, usually from 56.1 µM), usual class: inhibitors | 0.2% of 350,000 active; further: nearly all actives have a fitted effect of over 35% in size
RECQ1 inh – RECQ1 (human) helicase inhibition. RECQ1 DNA unwinding, red fluorescence kinetic read. Potency, µM (series often up to 57.3 µM), most hits filed as inhibitors. 0.54% of 240,000 active. AID 2549; further: nearly all actives have a fitted effect of over 30% in size
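50 nM RECQ1T1 preincubated 15 min with compound in Tris pH 8.0 buffer with MgCl2, DTT, Tween-20 and 2.5 ug/ml poly(dI-dC); started with 200 nM TAMRA/BHQ-2 forked duplex and 2 mM ATP. Unwinding read as fluorescence (525/598 nm), two reads 2 h apart.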
APE1 inh-1 – blocks human APE1 abasic DNA cleavage. AID 2517. Potency, µM (doses to about 65.8 µM), hits mostly inhibitors. 0.35% of 350,000 active. recombinant APE1, TAMRA/BHQ-2 abasic DNA cleavage fluorescence. P27695; further: nearly all actives have a fitted effect of over 55% in size
Target sequence (P27695 whole entry, looked up): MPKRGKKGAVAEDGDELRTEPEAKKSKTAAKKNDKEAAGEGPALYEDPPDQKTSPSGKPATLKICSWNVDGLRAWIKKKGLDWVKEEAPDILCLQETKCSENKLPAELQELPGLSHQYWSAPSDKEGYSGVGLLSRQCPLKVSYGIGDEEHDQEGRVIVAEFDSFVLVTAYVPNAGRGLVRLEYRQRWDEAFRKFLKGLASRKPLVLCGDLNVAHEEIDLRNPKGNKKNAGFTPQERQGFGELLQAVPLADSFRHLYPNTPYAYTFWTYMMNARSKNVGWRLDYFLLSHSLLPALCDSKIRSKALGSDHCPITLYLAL
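0.75 nM APE1 + cpd, 15 min RT; start w/ 50 nM TAMRA/BHQ-2 THF-abasic dsDNA; kinetic fluor 525/598 nm ×3 reads @60 s; Δ(read3−read1); normalized to DMSO and NSC13755 control wells.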
DNA dye displace – counter-screen for APE1 inhibitors: DNA dye displacement; shares compounds with APE1 inh-1; DNA fluorescent dye displacement counterscreen, fluorescence; Potency, µM (doses to about 28.5 µM), usual class: inhibitors; 7% of 480 active; AID 2564;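 further: loss of thiazole orange fluorescence as the dye is displaced from duplex DNA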
Endo IV inh – blocks E. coli endonuclease IV DNA cleavage | shares compounds with APE1 inh-1 | E. coli Endo IV, fluorogenic AP-site DNA cleavage | Potency, µM (top dose mostly 27.1 µM), hits mostly inhibitors | 4% of 560 active
APE1 inh-2 – APE1 (human) endonuclease inhibition, confirmation; Potency, µM (top dose mostly 57.1 µM), most hits filed as inhibitors; shares compounds with APE1 inh-1; purified APE1, fluorogenic abasic-site DNA cleavage; 44% of 750 active; further: nearly all actives have a fitted effect of over 30% in size
APE1 FP inh – displaces DNA from human APE1 in FP assay | shares compounds with APE1 inh-1 | APE1 binding to TAMRA-labelled double-stranded DNA, fluorescence polarization displacement | Potency, µM (series often up to 28.5 µM), usual class: inhibitors | 7% of 480 active
A number is an active result; – = inactive; ? = inconclusive; · = no result given; ! = a repeat was not active; [ ] = another dose, or the depositor's remark. Rows were chosen to be rich in hits. Some 0.74% of all compounds tested hit in one or more screens of this group. The call rests on the fitted dose curve; in most records, active means well fitted curve in the direction sought with a large enough effect; inconclusive means small, poorly fitted or top-dose-only effect, or another doubt; inactive means no such curve, though single readings can be large; an effect the other way counts as inactive or inconclusive.

SMILES	FEN1 inh	PGK inhibitor	BLM inh	RECQ1 inh	APE1 inh-1	DNA dye displace	Endo IV inh	APE1 inh-2	APE1 FP inh
COc1ccc(CNC(=O)c2cc3c(-c4ccc(Cl)cc4)nn(C)c3s2)cc1	–	–	–	·	·	·	·	·	·
O=C(CC(SCCO)c1ccc([N+](=O)[O-])cc1)c1ccco1 (stereo not given)	–	–	–	·	–	·	·	·	·
N#CCCn1c(=O)c(-c2ccc(F)cc2)nc2cnc(N3CCOCC3)nc21	·	·	–	–	–	·	·	·	·
O=C(Nc1nc2nccc(-c3ccccc3)n2n1)c1ccccc1	–	–	–	–	–	·	·	–	·
O=C(CSc1ccc2nnc(-c3ccccc3)n2n1)NCC1CCCO1 (stereo not given)	–	–	–	–	–	·	·	·	·
Cc1ccc(NC(=O)CSc2nc(N)cc(=O)[nH]2)cc1Cl	–	–	–	–	35µM	?	–	–	–
Cc1ccc(C(=O)O)cc1-c1ccc(/C=C2\SC(=O)N(CC(=O)Nc3ccccc3)C2=O)o1	50.1µM	–	–	–	?	·	·	39.8µM	·
O=c1cc(CCl)nc2sc3ccccc3n12	–	–	–	–	?	·	·	?	·
COc1ccc(NC(=O)CN2CCCCC2)cc1S(=O)(=O)N1CCCCC1	–	–	·	·	–	·	·	·	·
CC(=O)c1ccc(NC(=O)c2ccc3nc(-c4ccco4)c(-c4ccco4)nc3c2)cc1	50µM	?	16µM	8.9µM	?	8.9µM	?	4µM	–
COc1ccc(-n2cccc2/C=C2\C(=N)N3N=C(C(C)C)SC3=NC2=O)cc1	–	–	–	–	–	·	·	·	·
O=S(=O)(c1ccc(Br)cc1Cl)N1CCN(CCO)CC1	–	–	–	–	–	·	·	·	·
Cc1ccc2onc(CNC(=O)N3CCN(c4cccc(C)c4C)CC3)c2c1	–	–	–	·	·	·	·	·	·
O=c1cc(-c2ccc(O)cc2)oc2cc(O)c([C@@H]3O[C@H](CO)[C@@H](O)[C@H](O)[C@H]3O)c(O)c12	–	–	–	–	–	·	·	·	·
COc1ccc(OCc2cc(C(=O)O)c(C)o2)cc1	·	·	–	–	25µM	·	·	40µM	·
Cc1cc(NC(=O)CSc2sc3c(O)cc(=O)[nH]c3c2C#N)ccc1Br	?	–	–	·	–	·	·	·	·
C[C@@H]1NC(=O)c2cc([N+](=O)[O-])cc(I)c2OCC[C@@H](C(N)=O)NC(=O)[C@H](CCCCN)NC1=O	–	–	–	–	–	·	·	·	·
Cc1cc2nc(-c3ccc(SCc4ccc(C(=O)O)cc4)nc3)[nH]c2cc1C	?	–	?	–	–	·	·	40µM	·
CS(=O)(=O)N1Cc2ccccc2CC1C(=O)OCC(=O)Nc1ccc2ccccc2c1 (stereo not given)	–	–	–	–	?	?	?	?	?
COc1ccc2cc(C#N)c(SCC(=O)Nc3nonc3C)nc2c1	–	–	–	·	–[12.4 µM]	·	·	·	·
COc1ccnc(Oc2ccccc2)c1C(N)=O	–	–	–	–	–	–	–	–	?
COc1cccc(/C=N/NC(=S)NC2CC3CCC2C3)c1OC (stereo not given)	–	–	–	–	0.562µM	–	–	–	?
O=S(=O)(NC1CCCCC1)c1cccc(-c2nnc(-c3ccccc3)o2)c1	–	–	–	–	?	–	–	–	–
Cc1ccc(S(=O)(=O)Nc2ccc(Br)cc2C(NCC(=O)O)c2ccccc2)cc1 (stereo not given)	–	–	–	–	–	·	·	·	·
O=C(O)c1ccccc1SC1CC(=O)N(c2cccc3ccccc23)C1=O (stereo not given)	–	–	–	–	–	·	·	·	·
SMILES	FEN1 inh	PGK inhibitor	BLM inh	RECQ1 inh	APE1 inh-1	DNA dye displace	Endo IV inh	APE1 inh-2	APE1 FP inh
O=c1c2ccccc2nnn1CSc1ccccc1	–	–	–	–	–	·	·	·	·
COc1cc(-c2ccc(N=Nc3ccc4c(S(=O)(=O)O)cc(S(=O)(=O)O)c(N)c4c3O)c(OC)c2)ccc1N=Nc1ccc2c(S(=O)(=O)O)cc(S(=O)(=O)O)c(N)c2c1O	·	·	?	4.47µM	1.41µM	·	6.31µM!	1µM	·
COc1cc2c(cc1OC)C1O[C@](c3ccsc3)(C2)Oc2c1c(=O)oc1ccc(F)cc21	·	·	–[12.4 µM]	·	–[12.4 µM]	·	·	·	·
Cn1nccc1NC(=O)Nc1cccc(Cl)c1Cl	–	–	–	–	–	·	·	·	·
CCOC(=O)c1cc(-c2ccccc2)n(CC(=O)NC(C)c2ccccc2)c1C (stereo not given)	–	–	–	·	·	·	·	·	·
Cc1ccc(NC(=O)CSc2nc(NS(=O)(=O)c3ccccc3)cc(=O)[nH]2)cc1	79µM	?	?	?	?	·	·	–	·
Cc1ccc(NC(=O)CN2C(=O)S/C(=C\c3ccc(-c4cccc(C(=O)O)c4C)o3)C2=O)cc1	·	·	–	?	?	·	·	39.8µM	·
CN1C(=O)c2cccc3c(Cl)ccc(c23)C1=O	–	–	–	–	–	·	·	·	·
CCOC(=O)NC1(NC(C)C)Oc2ccccc2O1	–	–	–	–	22µM	–	–	?	–
Cn1c(N)c(C(=O)COC(=O)c2ccc(Br)o2)c(=O)n(C)c1=O	–	–	–	–	?	·	·	·	·
CN(C)C(=O)Nc1ccc(Cl)c(Cl)c1	·	·	–	–	?	–	–	31.6µM	–
C=C(C)C(=O)Nc1cccc(C2=NOC3(C2)C[C@H](C(N)=O)N(C(=O)COc2ccc(Cl)cc2)C3)c1 (stereo not given in full)	–	?	–	17.8µM	?	·	·	?	·
O=S(=O)(O)c1ccc2c(c1)-c1nc-2nc2[nH]c(nc3nc(nc4[nH]c(n1)c1ccc(S(=O)(=O)O)cc41)-c1ccc(S(=O)(=O)O)cc1-3)c1ccc(S(=O)(=O)O)cc21	·	·	1.58µM	0.562µM	0.316µM	0.562µM	–	0.0501µM	0.141µM
c1cncc(-c2nc(-c3ccco3)cs2)c1	–	–	–	–	25µM	–	–	–	?
OCCN(Cc1ccccc1)Cc1cccc(Cl)c1Cl	–	–	–	–	–	·	·	?	·
Cc1nc(N=Nc2cc(S(=O)(=O)O)c3cc([N+](=O)[O-])cc(S(=O)(=O)O)c3c2)c(COP(=O)(O)O)c(C=O)c1O	7.5µM	·	–	?	2.5µM	·	25µM	1.1µM	·
